From PubChem
F508del corr = CFTR F508del correction in bronchial cells. CFBE cells, YFP halide quenching; stimulated with forskolin plus potentiator P3; % fluorescence drop versus neutral controls. activity (quench increase), % at 7.58 µM. 0.36% of 350,000 active. AID 720511;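 active means mean added fluorescence quench of at least 8% versus neutral control, with both replicates also reaching 8%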;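 further: cells transiently co-express mutant CFTR-F508del with the halide-sensitive YFP; corrector assay measuring rescue of mutant channel to the surface after 24 h compound exposure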
CASP6 VEID inh = caspase-6 (human) enzyme inhibition; purified caspase-6, Z-VEID-R110 cleavage fluorescence; inhibition, % at 12.5 µM; 0.53% of 350,000 active; AID 686996;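 active means mean inhibition across replicates at least about 35%, with every replicate also reaching that limit, limit read from the data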;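 further: 0% = median of neutral control wells and 100% = no fluorescence left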
PglD inh = PglD (C. jejuni) enzyme inhibition. purified PglD enzyme, DTNB colorimetric CoA detection. inhibition, % at 12.5 µM. 0.098% of 360,000 active. AID 602405; in the data active means inhibition above about 16%, passing the limit was not always enough
HIV Env fusion = blocks HIV Env-driven cell-cell fusion; inhibition, % at 12.3 µM; 1.1% of 360,000 active; AID 651610; HeLa-JRFL Env/CEM21 cell fusion, luciferase;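 active means mean replicate inhibition score of at least 50 and every replicate individually at or above 50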;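 further: 0% = plate neutral controls and 100% = maraviroc near 300 nM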
NSD2 HMT inh = blocks human histone methyltransferase NSD2 | O96028 | NSD2 peptide methylation, AlphaScreen, 120 min | inhibition, % at 12.5 µM | 0.54% of 310,000 active; in the data active means inhibition above about 50%
Target sequence (O96028 whole entry, looked up): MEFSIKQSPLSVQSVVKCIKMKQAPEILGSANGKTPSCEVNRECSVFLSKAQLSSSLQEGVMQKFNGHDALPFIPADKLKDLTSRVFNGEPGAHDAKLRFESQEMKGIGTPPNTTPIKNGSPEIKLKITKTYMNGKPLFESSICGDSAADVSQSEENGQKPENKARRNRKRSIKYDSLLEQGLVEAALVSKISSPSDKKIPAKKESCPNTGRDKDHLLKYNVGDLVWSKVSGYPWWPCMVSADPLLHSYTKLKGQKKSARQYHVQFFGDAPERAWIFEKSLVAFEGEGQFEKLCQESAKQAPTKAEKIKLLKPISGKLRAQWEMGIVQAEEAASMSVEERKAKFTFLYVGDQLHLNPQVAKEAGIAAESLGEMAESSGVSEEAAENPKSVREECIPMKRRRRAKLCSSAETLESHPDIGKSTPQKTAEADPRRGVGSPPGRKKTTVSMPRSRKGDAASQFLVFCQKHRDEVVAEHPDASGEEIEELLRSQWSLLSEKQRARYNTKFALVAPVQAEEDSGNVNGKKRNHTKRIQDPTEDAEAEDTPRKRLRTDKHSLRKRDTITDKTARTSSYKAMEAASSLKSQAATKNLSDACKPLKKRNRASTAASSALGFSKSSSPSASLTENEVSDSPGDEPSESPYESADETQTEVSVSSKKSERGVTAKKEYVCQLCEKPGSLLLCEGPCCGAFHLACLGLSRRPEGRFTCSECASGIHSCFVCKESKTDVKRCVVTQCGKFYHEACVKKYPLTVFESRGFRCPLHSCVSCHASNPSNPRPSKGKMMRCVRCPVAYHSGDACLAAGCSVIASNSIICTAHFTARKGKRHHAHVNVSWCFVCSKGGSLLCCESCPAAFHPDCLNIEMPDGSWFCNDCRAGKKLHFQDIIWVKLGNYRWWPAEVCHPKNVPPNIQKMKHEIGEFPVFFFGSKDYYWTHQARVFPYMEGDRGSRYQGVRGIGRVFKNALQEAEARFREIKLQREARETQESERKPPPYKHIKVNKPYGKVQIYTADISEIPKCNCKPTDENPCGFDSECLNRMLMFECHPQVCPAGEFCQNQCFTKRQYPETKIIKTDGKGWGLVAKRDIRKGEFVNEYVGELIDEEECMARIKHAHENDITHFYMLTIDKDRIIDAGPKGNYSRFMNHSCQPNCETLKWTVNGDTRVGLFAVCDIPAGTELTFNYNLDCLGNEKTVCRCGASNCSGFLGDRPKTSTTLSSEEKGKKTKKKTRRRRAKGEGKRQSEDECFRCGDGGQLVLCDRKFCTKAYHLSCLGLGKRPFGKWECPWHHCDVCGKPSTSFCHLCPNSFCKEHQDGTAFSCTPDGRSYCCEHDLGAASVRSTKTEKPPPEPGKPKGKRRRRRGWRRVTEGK
ALR H2O2 inh = human ALR oxidase inhibition via reduced H2O2. P55789. purified ALR, DTT oxidation, H2O2 HRP-luminol luminescence. inhibition, % (concentration not given with the values). 3.8% of 290,000 active. AID 485317;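 active means mean replicate inhibition above about 79%, with every replicate also reaching it, limit read from the data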
Active calls of the source: *; i = inactive; u = inconclusive; x = no result given; [ ] = another dose, or the depositor's remark. Only some compounds are listed: those with a hit (about 4.1% of all), similar ones and a draw of the others.

SMILES	F508del corr	CASP6 VEID inh	PglD inh	HIV Env fusion	NSD2 HMT inh	ALR H2O2 inh
O=C1CC(NNC(=O)c2cccc(F)c2)C(=O)N1 (stereo unspecified)	-3	0	x	-9	0	92*
C=CCn1c(NCc2cc(C)ccc2O)nc2ccccc21	-3	1	4	11	x	98*
O=Cc1[nH]c2ccccc2c1N(C(=O)CCl)c1ccc([N+](=O)[O-])cc1	-3	4	3	45	16	99*
CCN(CCCNC(=O)C1CCN(S(=O)(=O)CC)CC1)c1ccccc1	-1	-2	1	x	1	99*
O=C(O)c1cc(-c2ccccc2)c(N2CCOCC2)s1	x	x	-6	x	1	99*
COc1ccccc1C#Cc1ccc2c(c1)O[C@@H](CN(C)Cc1ccccc1)[C@H](C)CN([C@H](C)CO)S2(=O)=O	-2	2	2	44[16.7 µM]	x	x
O=C(N/N=C\c1cccc(Cl)c1)c1ccc(Cn2cccn2)o1	1	-1	-1	x	-5	88*
C[C@@H](NC(=O)/C(C#N)=C/c1ccc(O)c(O)c1)c1ccccc1	2	12	-11	-31	x	99*
COC(=O)C(CC(C)C)N(Cc1cc(OC)cc(OC)c1)S(=O)(=O)c1ccccc1Br (stereo unspecified)	-3	x	-3	59*	x	x
C=CCn1c(NCCO)nc2sc3c(c2c1=O)CCC3	1	2	-3	-6	x	86*
O=C(NCC(c1cccnc1)N1CCOCC1)c1ccco1 (stereo unspecified)	x	x	-1	-13	-2	-3
C[C@H](CO)N1C[C@H](C)[C@H](CN(C)C(=O)Cc2cccnc2)Oc2ncc(/C=C/c3ccccc3)cc2C1=O	-1	1	-3	x	x	x
CCN=c1scc(C)n1/N=C/c1ccc(O)c(O)c1O	x	x	2	-11	x	99*
O=[N+]([O-])c1ccc(N/N=C/c2sc(N3CCOCC3)nc2-c2ccccc2)c(S(=O)(=O)Nc2ccccc2Cl)c1	x	x	x	95*	8	x
O=c1[nH][nH]c2c(N=Cc3ccccc3O)ccc(F)c12	x	97*	2	x	x	x
CCN1CCCC1CNC(=O)c1ccc2c(c1)N(Cc1ccccc1F)C(=O)c1ccccc1S2(=O)=O (stereo unspecified)	1	-16	3	-15	15	-8
CN(C)CCCNC(=O)[C@H]1[C@H](CO)[C@H]2Cn3c(cccc3=O)[C@@H]1N2C(=O)Nc1cc(F)ccc1F	x	x	-5	4[16.7 µM]	x	x
C[C@H](CO)N1C[C@H](C)[C@@H](CN(C)Cc2ccccc2)OCCCC[C@H](C)Oc2ccc(NC(=O)Nc3ccccc3)cc2C1=O	1	2	2	2[16.7 µM]	x	x
CO[C@H]1CN(C)C(=O)c2ccc(NC(=O)NC(C)C)cc2OC[C@H](C)N(C(=O)NC(C)C)C[C@H]1C	0	-4	1	8[16.7 µM]	x	x
CNC(=O)C[C@@H]1CC[C@@H]2[C@@H](COc3ccc(NC(=O)Nc4c(C)noc4C)cc3C(=O)N2C)O1	-3	x	-1	-21[16.7 µM]	x	x
COc1ccc(N)c2c1C(=O)c1ccccc1C2=O	x	x	11	-113	x	-1
O=C(C[C@@H]1C[C@@H]2c3cc(NC(=O)Nc4ccccc4)ccc3O[C@@H]2[C@H](CO)O1)NCc1cccc(F)c1	3	-2	-2	44[16.7 µM]	x	x
CCc1ccc(/C=C2\SC(=S)N(CCCC(=O)NC3=NCCS3)C2=O)cc1	2	-2	4	59*	0	x
COc1ccc(N2CCN(CCCNC(=O)C3CCCN(S(=O)(=O)c4cnc[nH]4)C3)CC2)cc1 (stereo unspecified)	1	-9	3	-6	x	87*
C[C@@H]1CCCCO[C@@H](CN(C)Cc2ccc3c(c2)OCO3)[C@H](C)CN([C@H](C)CO)C(=O)c2cc(NC(=O)CCC(F)(F)F)ccc2O1	1	-4	4	3[16.7 µM]	x	x
SMILES	F508del corr	CASP6 VEID inh	PglD inh	HIV Env fusion	NSD2 HMT inh	ALR H2O2 inh
O=C(C[C@H]1C=C[C@@H](NC(=O)Cc2cccnc2)[C@@H](CO)O1)Nc1ccc(-c2ccccc2)cc1	1	-5	x	x	x	x
O=C(OCC(=O)N1CCN(C(=O)c2ccco2)CC1)c1cc(-c2ccco2)nc2ccccc12	0	22	-6	x	2	93*
CC12CN3CC(C)(CN(C1)C3c1ccc3c(c1)OCO3)C2=O (stereo unspecified)	0	1	x	x	15	x
CCN(CC)c1ccc(/C=N/NS(=O)(=O)c2ccc(CNC(C)=O)cc2)cc1	-2	0	x	-11	1	99*
CCOC(=O)c1c(OCC)[nH]c2ccc(O)cc12	x	x	1	-15	12	87*
C[C@H]1CCCCO[C@H](CN(C)C(=O)c2ccncc2)[C@@H](C)CN([C@@H](C)CO)C(=O)c2cc(NS(=O)(=O)c3ccc(F)cc3)ccc2O1	-1	1	2	1[16.7 µM]	x	x
O=C(O)Cc1ccc(N=Nc2c(O)c(C(=O)O)cc3ccccc23)cc1	-3	40*	4	-11	39	-28
C[C@H](CO)N1C[C@H](C)[C@H](CN(C)C(=O)Nc2ccc(C(F)(F)F)cc2)OCCCC[C@H](C)Oc2ccc(NC(=O)Nc3ccc(C(F)(F)F)cc3)cc2C1=O	3	x	1	u	x	x
C[C@@H]1CCCCO[C@H](CN(C)Cc2ccccc2)[C@H](C)CN([C@H](C)CO)C(=O)c2cc(NC(=O)Nc3ccc(C(F)(F)F)cc3)ccc2O1	u	-1	0	u	x	x
CC=Cc1ccc2n(c1=O)C[C@H]1[C@H](CO)[C@@H](C(=O)NC3CCCC3)N(Cc3ccccc3)[C@@H]21 (mixture of isomers)	0	9	0	x	x	x
C[C@@H]1CCCCO[C@@H](CN(C)C(=O)Nc2ccccc2)[C@H](C)CN([C@H](C)CO)C(=O)c2cc(NC(=O)CCC(F)(F)F)ccc2O1	0	-2	0	66*[16.7 µM]	x	x
Cc1ccc(NC(=O)CSC2=C(C#N)C(c3ccco3)C3=C(CC(C)(C)CC3=O)N2)cc1 (stereo unspecified)	x	x	2	48	2	98*
COc1ccc(-n2c(C)cc(C(=O)CSc3ccc(NC(C)=O)cc3)c2C)cc1	x	x	-6	-5	1	97*
O=C(CNC1CCCC1)Nc1ccc(N2CCCCCC2)cc1	1	-5	x	9	x	x
Cc1cccc(-c2nc(CS(=O)CC(=O)N3CCc4ccccc4C3)c(C)o2)c1 (stereo unspecified)	x	x	0	x	x	x
C[C@@H]1CN([C@@H](C)CO)C(=O)c2cc(-c3ccc(F)cc3)cnc2O[C@H]1CN(C)C(=O)Nc1ccc(F)cc1	-4	x	x	-2[16.7 µM]	x	x
Cc1noc(C)c1NC(=O)N(C)C[C@@H]1OCCCC[C@@H](C)Oc2ccc(NS(C)(=O)=O)cc2C(=O)N([C@@H](C)CO)C[C@H]1C	0	x	4	-34[16.7 µM]	x	x
COC(=O)Sc1nnc(-c2ccc(Br)cc2)o1	x	x	x	x	x	98*
O=C1N/C(=C/c2ccc(N3CCCC3)cc2)C(=O)N1c1ccccc1	x	-2	-3	-7	-2	1
CO[C@H](CN(C)S(=O)(=O)c1ccccc1)[C@@H](C)CN(Cc1ccccc1Cl)[C@@H](C)CO	-2	-3	-2	x	x	x
CCOC(=O)C(=NC1CCS(=O)(=O)C1)NNc1cc(Cl)ccc1Cl (stereo unspecified)	-1	3	-3	11	11	u
O=C(NCc1ccco1)c1ccc(C(=O)NCc2ccco2)cc1	3	40*	x	-7	-1	x
CN(C)CCCNC(=S)N(CCCN(C)C)Cc1cc2cc3c(cc2[nH]c1=O)OCO3	-1	-34	2	3	12	-4
